# Compound activity (PubChem)
# Pf growth 96h: P. falciparum growth inhibition at 96 hour, primary screen for plastid delayed-death inhibitors. P. falciparum luciferase reporter growth, 96 h. 320,000 compounds, 6.9% hits. AID 504834. Potency, µM (doses to about 28.7 µM), inactives show at the highest dose activity change, negative = inhibition, most hits filed as inhibitors; active means well fitted inhibition curve with a large enough effect; inconclusive means small, poorly fitted or top-dose-only effect, or another doubt; inactive means no such curve, though single readings can be large or run the other way; further: potency means the concentration at half of the fitted maximal effect; on the % scale 0 is the no-effect control and ±100 the full control effect
#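 Parasite growth measured via integrated firefly luciferase reporter in P. falciparum. Infected erythrocytes at 2% hematocrit, 0.05% parasitemia final were treated 96 hours at 37 C under 5% CO2, and luminescence was read.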
# NS1 inh: influenza NS1 inhibition. Potency, µM (series often up to 46.1 µM), without a hit: at the top dose activity, positive = more growth. 270,000 compounds, 0.4% hits; further: potency means the concentration at half of the fitted maximal effect; actives are rising curves; nearly all actives have a fitted effect of over 50% in size
#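 S. cerevisiae expressing influenza A NS1, grown in glucose, washed, then diluted 1:100 into pH 6.0 -URA galactose medium with 23 nl compound. Growth recovery read as OD600; NS1-free strain serves as control.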
# Shiga toxin inh: Shiga toxin inhibition; AID 2315; 290,000 compounds, 9.2% hits; Vero cells, Shiga toxin protein synthesis inhibition reporter; inhibition, % at 38.7 µM; in the data active means inhibition mostly above about 28%, no sharp cut-off; inactive means mostly below about 43%; further: 0% is about no effect
# Pf growth 48h: inhibits P. falciparum growth in the first generation, 48 h; AID 504832; 310,000 compounds, 5.9% hits; P. falciparum luciferase growth in erythrocytes, 48 h; Potency, µM (titrated, usually from 28.7 µM), for the others: at the top dose activity change, negative = inhibition, most hits filed as inhibitors; active means well fitted inhibition curve with a large enough effect; inconclusive means small, poorly fitted or top-dose-only effect, or another doubt; inactive means no such curve, though single readings can be large or run the other way; further: potency means the concentration at half of the fitted maximal effect; on the % scale 0 is the no-effect control and ±100 the full control effect
#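 Firefly luciferase activity from engineered P. falciparum reports growth; inhibitors lower the luminescent signal. Cultures contained 2% hematocrit erythrocytes at 0.1% final parasitemia.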
# Cycloheximide cs: affects cycloheximide protein synthesis inhibition readout, counter-screen; 300,000 compounds, 12% hits; AID 2314; max response, %; cell reporter, cycloheximide protein synthesis inhibition counterscreen; in the data active means max response mostly above about 13%, no sharp cut-off; inactive means mostly below about 14%; further: read at 38.3 µM for the half of the compounds with a filed dose; 0% is about no effect
# SARS PLpro yeast: SARS-CoV PLP inhibition in yeast. Potency, µM (top dose mostly 32.9 µM), inactives show at the top dose activity, positive = growth rescue, most hits filed as activators. AID 485353. S. cerevisiae expressing SARS-CoV PLpro, growth rescue. 330,000 compounds, 0.19% hits; further: potency means the concentration at half of the fitted maximal effect; 0% is about no effect; nearly all actives have a fitted effect of over 55% in size
# * hit, by the source's call; i = inactive; ? = inconclusive; · = not tested or not shown; [ ] = another dose, or the depositor's remark. Hits are enriched below; roughly 21% of the tested compounds scored in any of these assays. Unless noted, the call rests on the fitted dose curve.
SMILES,Pf growth 96h,NS1 inh,Shiga toxin inh,Pf growth 48h,Cycloheximide cs,SARS PLpro yeast
O=C(CCc1nnc(-c2ccc3c(c2)OCO3)o1)N1CCC(c2ccc(F)cc2)C1 (configuration not stated),?,-6.3%,107.6*,7.9%,31.5*,-1.3%
Cc1ccc(-n2c(=O)c3ccccc3n(CC(=O)NCc3ccco3)c2=O)cc1,-16.7%,·,21.8,-3.2%,2.1,1.2%
O=C1c2ccccc2S(=O)(=O)N1CCOc1ccc(F)cc1,80.8%,4.3%,55.1,34.5%,20.9*,2.0%
Cc1cccnc1NC(=O)CN1C(=O)NC(C)(c2ccc3ccccc3c2)C1=O (configuration not stated),-21.1%,·,·,?,·,-2.3%
CS(=O)(=O)NCCCCCCNS(C)(=O)=O,23.5%,·,4.9,12.4%,-1.3,-0.6%
Cc1ccn2c(NC3CCCC3)c(-c3ccccn3)nc2c1,?,·,-13.5,-23.8%,23.5,-20.4%
COc1ccc2[nH]c(-c3ccc(C)cc3)cc(=O)c2c1,-61.9%,-0.2%,47.5,35.2%,31.7*,8.5%
CN1CCN(CCC(=O)Nc2ccc3c(c2)OCO3)CC1,?,14.0%,1.6,12.9%,-1.5,24.3%
O=C(c1ccc(=O)[nH]n1)N1CCN(S(=O)(=O)c2cccc(F)c2)CC1,2.1%,·,·,10.9%,·,-0.6%
COc1cc2c(cc1NC(=O)CCC(=O)O)oc1ccccc12,?,-7.1%,1.3,27.5%,4.2,2.3%
COCC(C)n1c(C)cc(C(=O)CSc2ccc(NC(C)=O)cc2)c1C (configuration not stated),·,-2.3%,52.5*,32.6%,25.6*,2.7%
CCc1ccc(C(=O)OCC(=O)N(CCOC)c2c(N)n(Cc3ccccc3)c(=O)[nH]c2=O)cc1,-30.0%,·,·,?,·,2.1%
Cc1csc(NC(=O)c2ccccc2O)n1,89.0%,-203.3%,89.2*,108.3%,56.4*,-48.9%
O=C(Nc1ccccn1)c1onc2c1CCCC2,110.1%,3.3%,9.6,48.1%,29.7*,-13.1%
CCOC(=O)C1(Cc2ccc(Cl)cc2)CCN(C(=O)c2ccoc2)CC1,?,4.4%,23.8,-5.1%,2.7,0.1%
Cc1ccsc1/C=N/NC(=O)C(=O)NCC(C)C,34.4%,2.2%,75.9*,167.4%,41.3*,-0.1%
CC(C)N=C1NN=C(c2ccc(F)cc2)CS1,233.2%,·,80.1*,i,17.9*,-3.6%
COc1nc(-c2ccccc2)ncc1S(=O)(=O)c1ccccc1,?,-3.9%,21.3,?,-1.5,-1.5%
COC(=O)C1=CN(Cc2ccc(C)cc2)C=C(C(=O)OC)C1c1ccc(F)c(F)c1,14.6%,-8.0%,-1.2,6.57µM*,-2.4,-4.6%
O=C(c1ccco1)N1CCCN(Cc2nc(-c3ccc4c(c3)OCO4)no2)CC1,?,-1.8%,17.3,-6.0%,6.7,-0.9%
CN(CC(=O)Nc1cccc(F)c1)C(=O)c1ccc(N2CCCCC2)c([N+](=O)[O-])c1,10.8%,·,·,2.9%,·,-18.0%
Cc1ccccc1C1CC(=O)Oc2cc(O)ccc21 (configuration not stated),·,·,i,·,1.0,0.8%
Cc1cc(C(F)(F)F)nc(Nc2nc(C)c3ccccc3n2)n1,·,24.4%,-1.9,0.0%,10.4,0.2%
O=Cc1c(-c2ccc(F)cc2)nc2ccccn12,-21.3%,·,31.7,78.7%,26.2,-0.9%
CN(C)c1ccc(C(=O)/C=C/c2ccccc2)cc1,354.2%,·,104.8*,367.1%,43.5*,-7.2%
SMILES,Pf growth 96h,NS1 inh,Shiga toxin inh,Pf growth 48h,Cycloheximide cs,SARS PLpro yeast
Cn1c(C(=O)c2ccccc2[N+](=O)[O-])nc2ccccc21,-22.4%,4.9%,15.5,9.8%,3.7,0.7%
CN(CC(=O)N1CCCCCC1)S(=O)(=O)c1ccccc1,?,3.1%,68.5*,63.6%,34.5*,-5.0%
CC1=CCC(C(=O)O)C(C(=O)Nc2ccc(-c3nc4ccc(C)cc4s3)cc2)C1 (configuration not stated),i,-0.6%,104.4*,242.6%,53.7*,1.1%
CN(C)c1ccc(CNCCC(Cc2ccccc2)c2ccco2)cc1 (configuration not stated),9.28µM*,-30.3%,1.2,?,-7.9,-4.8%
COc1cc(NC(=O)c2cc(S(=O)(=O)N3CCCCC3)c[nH]2)cc(OC)c1,?,-17.2%,7.7,?,5.7,1.1%
O=S(=O)(c1ccc(Br)cc1)c1cnc2ccccc2n1,11.7µM*,·,-6.2,?,7.5,-0.8%
COc1ccc(NC(=S)NNC(=S)Nc2cccc(C(F)(F)F)c2)cc1,?,0.2%,15.6,?,4.2,-1.5%
CCCC(=O)Nc1nc2c(s1)COc1ccccc1-2,51.8%,-19.8%,31.2*,85.5%,24.3*,-15.9%
CN(CC(=O)NC1CC1)S(=O)(=O)c1ccc(Br)cc1,5.7%,16.3%,23.0,8.28µM*,1.0,·
CCN(CC)C(=O)Cn1c(=O)n(CCCC(=O)NCc2ccccc2)c(=O)c2sccc21,1.9%,·,-7.8,-19.0%,-1.0,0.2%
COc1ccc(NC(=O)CCCCCn2nnc3ccccc3c2=O)cc1OC,-19.6%,-0.8%,-4.5,-3.3%[0.00184 µM],0.3,0.8%
Cc1ccc(C(=O)NC2CCC(C)CC2)o1 (configuration not stated),58.0%,·,·,-14.9%,·,7.7%
N#C/C(=C\c1c(N2CCCCC2)nc2ccccn2c1=O)S(=O)(=O)c1ccccc1,5.22µM*,10.6%,-12.9,-4.8%,-2.5,0.9%
Cn1c(CC(=O)Nc2ccc(Cl)c(Cl)c2)n[nH]c1=S,0.0738µM*,·,-18.6,-2.9%,-2.1,1.3%
CCOC(=O)[C@H]1[C@H]2COc3ccc(C)cc3[C@@H]2N2C(=O)c3cc(OC)c(OC)cc3NC(=O)[C@@]12C,?,·,·,11.7µM*,·,-3.3%
O=C(CNS(=O)(=O)c1ccc(Br)s1)Nc1ccc2c(c1)OCCO2,13.1µM*,-13.4%,39.4,?,31.6*,2.5%
CCOc1ccc(NC(=O)CC(NCc2ccccn2)C(=O)O)cc1 (configuration not stated),399.4%,·,-7.4,-4.5%,2.6,0.3%
O=C1COc2ccc(C(=O)COC(=O)Cc3ccsc3)cc2N1,5.2%,-4.8%,20.8,-1.7%,11.0*,0.9%
COc1ccc(C(=O)CSc2nnc(-c3cc(C)cc(C)c3)o2)cc1,-16.5%,-4.8%,3.3,24.7%,-4.4,1.5%
COc1ccc(-c2cc(C(=O)N/N=C/c3cccnc3)c3ccccc3n2)cc1,?,-1.7%,31.3,14.8%,27.0*,-1.0%
CCOC(=O)N1CCC(N2C(=O)c3ccc(C(=O)Nc4ccc(OC)cc4)cc3C2=O)CC1,?,-1.6%,-12.1,3.2%,2.2,2.1%
O=C(/C=C/c1ccc(Br)o1)NC(c1ccccc1)c1ccccc1,?,0.2%,-7.8,11.7µM*,-1.2,-37.3%
COc1cccc(-n2nnnc2SCC(=O)N2CCCc3ccccc32)c1,?,-83.7%,7.0,-19.5%,2.9,-16.8%
CCOC(=O)CSc1ccc(-c2nc3cc(C)c(C)cc3[nH]2)cn1,12.5%,?,60.8*,30.8%,54.8*,4.3%
